Screens as filed in PubChem.
Only some compounds are listed: those with a hit (about 4% of all), similar ones and a draw of the others.
Beta cell apopt = inhibitors of cytokine-induced beta cell apoptosis, primary screen, luminescence. AID 435005, 2010. protection from apoptosis, % (test concentration not listed). INS-1E cytokine-induced death, ATP luminescence, 48 h; percent of positive-control rescue, neutral wells zero. 300,000 tested, 0.8% active;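 active = Every replicate reaches about 75%, or at least half do and their mean reaches it too, limit read from the data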;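 also: 0% = cytokine-treated negative control wells and 100% = positive control rescue; higher means more ATP so stronger rescue from cytokine killing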
Gli-Sufu block = Gli-Sufu pathway antagonists, primary screen, luciferase luminescence, Sufu-KO-LIGHT cells, uHTS; Sufu-KO-LIGHT fibroblasts, Gli luciferase reporter luminescence; inhibition, % at 5 µM; 340,000 tested, 0.74% active;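 active = inhibition above about 55%, limit read from the data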;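 also: 0% = DMSO-treated cells and 100% = wells with medium but no cells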
CSC inhib = cancer stem cell viability inhibitors, primary screen, luminescence; cancer stem cell-like cells viability; inhibition, % at 7.5 µM; 300,000 tested, 1.1% active; in the data active = inhibition above about 75%; tested in HMLE shEcad cells
PAX8 inh HTS = inhibitors of PAX8-driven TPO luciferase reporter, primary screen, RMG-I cells, single concentration. SteadyGlo, 24 h. inhibition, % at 12.6 µM. 360,000 tested, 1.2% active. AID 652154, 2013;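 active = mean replicate inhibition at least 60% with every replicate also reaching 60%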;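 also: luciferase light reporting Pax8 driven TPO promoter activity; plate controls were median of neutral control wells for no effect and mitoxantrone controls for full effect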
Shn3 inh set2 = reduction of Shn3 3'UTR firefly luciferase signal, primary screen, Schnurri-3 inhibitor project, cell-based, Clone20 osteoblasts, set 2 | Clone20 osteoblast Shn3 3'UTR firefly luciferase, 24 h | inhibition, % at 12.5 µM | 360,000 tested, 0.52% active;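 active = mean inhibition of at least 75% with every replicate also reaching 75%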;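 also: 0% = median of neutral control wells and 100% = pilot-screen positive control compound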
Mdm2-MdmX inh = inhibitors of human Mdm2-MdmX association, primary screen, cell-based, luminescence, split luciferase, SaOS-2, uHTS. SaOS-2 split-luciferase Mdm2/MdmX complementation. inhibition, % at 8 µM. 330,000 tested, 3% active. AID 485346, 2010;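 active = inhibition of at least 50% at 8 µM in the primary screen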
Target sequence (O15151 whole entry, looked up): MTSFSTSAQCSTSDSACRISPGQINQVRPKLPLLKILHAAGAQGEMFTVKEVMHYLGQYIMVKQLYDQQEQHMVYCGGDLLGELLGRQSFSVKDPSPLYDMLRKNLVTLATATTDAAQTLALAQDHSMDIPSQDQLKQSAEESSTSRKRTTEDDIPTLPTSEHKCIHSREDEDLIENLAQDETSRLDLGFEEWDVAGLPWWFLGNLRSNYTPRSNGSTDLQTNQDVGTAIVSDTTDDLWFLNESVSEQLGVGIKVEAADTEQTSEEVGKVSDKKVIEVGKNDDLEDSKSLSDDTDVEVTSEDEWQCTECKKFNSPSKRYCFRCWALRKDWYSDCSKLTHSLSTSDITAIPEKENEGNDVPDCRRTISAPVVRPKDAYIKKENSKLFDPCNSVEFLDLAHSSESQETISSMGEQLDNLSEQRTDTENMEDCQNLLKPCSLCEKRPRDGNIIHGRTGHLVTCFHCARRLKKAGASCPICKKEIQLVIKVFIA
Target sequence (Q00987 whole entry, looked up): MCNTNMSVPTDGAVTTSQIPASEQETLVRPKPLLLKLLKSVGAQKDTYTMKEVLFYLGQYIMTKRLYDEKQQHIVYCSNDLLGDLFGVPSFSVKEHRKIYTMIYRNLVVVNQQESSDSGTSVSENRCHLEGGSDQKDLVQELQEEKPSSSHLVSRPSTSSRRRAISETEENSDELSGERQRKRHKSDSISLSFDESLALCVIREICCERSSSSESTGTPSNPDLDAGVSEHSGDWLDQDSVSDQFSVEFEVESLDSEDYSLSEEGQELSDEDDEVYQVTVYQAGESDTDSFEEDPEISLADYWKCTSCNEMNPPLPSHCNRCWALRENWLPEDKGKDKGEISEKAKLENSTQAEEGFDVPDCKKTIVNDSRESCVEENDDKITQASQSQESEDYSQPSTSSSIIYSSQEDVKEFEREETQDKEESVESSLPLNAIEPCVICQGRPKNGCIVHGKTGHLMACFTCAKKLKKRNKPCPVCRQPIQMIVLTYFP
Mdm2 MdmX conf = Mdm2-MdmX complex disruptors, retested hits, confirmation, luminescence, single concentration | shares compounds with Mdm2-MdmX inh | Mdm2-MdmX binding, luminescent assay | inhibition, % at 8 µM | 10,000 tested, 55% active | AID 489028, 2010; in the data active = inhibition above about 40%
FLuc counter = full-length luciferase signal inhibition, confirmation, counter-screen for Mdm2/MdmX interaction inhibitor project, cell-based, single concentration, SaOS-2 | 6,200 tested, 77% active | inhibition, % at 8 µM | shares compounds with Mdm2-MdmX inh | SaOS-2 full-length luciferase counterscreen, luminescence;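 active = mean inhibition at 8 µM reaching about 37%, which flags the compound as non-specific, limit read from the data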;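 also: p53-null SaOS-2 cells with luciferase driven by a doxycycline-inducible promoter; compound on cells about two nights before reading with doxycycline added after day one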
* = called active by the depositor; · = no result shown.

SMILES	Beta cell apopt	Gli-Sufu block	CSC inhib	PAX8 inh HTS	Shn3 inh set2	Mdm2-MdmX inh	Mdm2 MdmX conf	FLuc counter
O=C(/C=C/c1ccccc1)NC(NC(=S)Nc1ccc(C(=O)O)cc1)C(Cl)(Cl)Cl (stereo not given)	-8	3	-7	4	-1	-6	·	·
COc1ccc(N(C)C(=O)c2cc3c(s2)-c2ccccc2OC3)c(OC)c1	1	5	·	-5	13	-16	·	·
O=[N+]([O-])c1cccnc1Oc1ccc(F)cc1	-4	-23	1	-4	-23	20	·	·
COc1ccc(NC(=O)c2ccc(COCC(F)(F)F)cc2)cc1OC	2	0	2	-12	-10	-8	·	·
Clc1ccc(C(c2ccccc2)N2CCNCC2)cc1 (stereo not given)	2	19	5	·	-19	62*	47*	76*
C[C@@H]1CCCCO[C@@H](CN(C)S(=O)(=O)c2ccccc2)[C@H](C)CN([C@@H](C)CO)C(=O)c2cc(NC(=O)CCCN(C)C)ccc2O1	·	·	·	-19	·	·	·	·
Cc1occc1C(=O)N/N=C/c1c(O)ccc2ccccc12	76*	36	57	22	65	84*	83*	21
O=C(C[C@H]1CC[C@H](NC(=O)Nc2ccc(F)cc2)[C@H](CO)O1)NCCN1CCCC1	·	·	·	-1	·	·	·	·
C[C@@H]1CCCCO[C@H](CN(C)C(=O)c2ccncc2)[C@H](C)CN([C@H](C)CO)C(=O)c2cc(NC(=O)c3ccncc3)ccc2O1	·	·	·	-10	·	·	·	·
Cc1ccccc1Nc1c(-c2ccncc2)nc2ccc(Cl)cn12	-20	-8	-1	8	-9	75*	49*	71*
O=C(Cc1ccccn1)NCC[C@@H]1CC[C@@H](NC(=O)Nc2ccc(C(F)(F)F)cc2)[C@H](CO)O1	·	·	·	15	·	·	·	·
CN1C(=O)c2cc(NC(=O)c3cnccn3)ccc2OC[C@H]2O[C@@H](CC(=O)NC3CCC3)CC[C@@H]21	·	·	·	3	·	·	·	·
Cc1nnc2c3ccccc3c(-c3ccccc3)nn12	-28	21	-18	·	6	64*	28	·
Cc1cc(C(=O)CN2C(=O)c3ccccc3C2=O)c(C)n1Cc1cccs1	·	25	-12	·	16	68*	67*	102*
CC(=O)NC1=NN(C(C)=O)C(C)(c2ccccc2)S1 (stereo not given)	·	9	·	·	21	60*	53*	53*
O=C(Oc1ccc2ccc(=O)oc2c1)c1ccc([N+](=O)[O-])cc1	-4	1	-1	28	1	27	·	·
CC(C)c1ccc(/C=N/NC(=O)CN(c2cccc(Cl)c2Cl)S(C)(=O)=O)cc1	2	-6	·	·	9	61*	6	·
Cc1ccc(-n2nnnc2SCC(=O)Nc2ccc3c(c2)COC3=O)cc1C	3	-6	4	·	-5	51*	9	·
COc1ccc2cc(C)c3nnc(SCC(=O)Nc4nc(-c5ccc(F)cc5)cs4)n3c2c1	-7	-8	17	-7	33	86*	25	·
COc1ccc(-c2cc(-c3ccccc3)nc(SCC(=O)Nc3nccs3)c2C#N)cc1	6	16	-6	16	11	75*	14	·
Cc1ccc(S(=O)(=O)Nc2ccc3c(c2)C(=O)N([C@H](C)CO)C[C@@H](C)[C@@H](CN(C)C(=O)Nc2c(C)noc2C)O3)cc1	·	·	·	6	·	·	·	·
C[C@@H]1CN([C@H](C)CO)C(=O)c2cc(NC(=O)c3ccncc3)ccc2O[C@H]1CN(C)S(C)(=O)=O	·	·	·	-4	·	·	·	·
